# Assay outcomes deposited in PubChem BioAssay by several laboratories.
# Ecoli rRNA inh: inhibitors of bacterial rRNA selective over humanized ribosomes | E. coli WT GFP vs humanized-ribosome RFP mutants, fluorescence, 24 h; stronger effect = lower value; DMSO median 0, no signal -100 | GFP signal change (wild-type ribosome), % (concentration not given with the values) | actives 1.6% (n = 350,000) | AID 720706;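 active = significant combined selectivity score with lowered wild-type GFP, culture density cut under 30%, mutant RFP and density less affected; inactive = any of these conditions unmet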
# KLK7 zymogen act: proKLK7 (human) activation, primary screen. P49862. purified proKLK7, EDANS-DABCYL substrate fluorescence; 100% is mature enzyme control, 0% vehicle. activation, % at 7 µM. actives 0.9% (n = 370,000);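 active = activation above the mean of all tested compounds plus 3 SD, computed per campaign excluding outliers beyond control limits, cut at about 13% in these data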
# Target sequence (P49862 whole entry, looked up): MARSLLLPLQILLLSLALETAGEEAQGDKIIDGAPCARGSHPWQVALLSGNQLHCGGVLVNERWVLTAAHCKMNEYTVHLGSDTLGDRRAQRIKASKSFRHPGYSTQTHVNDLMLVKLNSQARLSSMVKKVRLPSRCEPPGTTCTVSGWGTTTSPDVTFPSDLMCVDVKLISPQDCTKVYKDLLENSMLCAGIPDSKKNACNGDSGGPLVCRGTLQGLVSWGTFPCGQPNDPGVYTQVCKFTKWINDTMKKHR
# FGF22 binding: binders of recombinant human FGF22 by thermal shift | actives 1.5% (n = 340,000) | activity (Tm shift, normalised), % at 9.99 µM | SYPRO orange fluorescence; percent of sucrose octasulfate shift, DMSO zero | AID 651658;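 active = mean Tm shift, scaled 0 neutral to 100 positive control, at about 1.3% or above, every replicate too, limit read from the data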
# Target sequence (Q9HCT0 whole entry, looked up): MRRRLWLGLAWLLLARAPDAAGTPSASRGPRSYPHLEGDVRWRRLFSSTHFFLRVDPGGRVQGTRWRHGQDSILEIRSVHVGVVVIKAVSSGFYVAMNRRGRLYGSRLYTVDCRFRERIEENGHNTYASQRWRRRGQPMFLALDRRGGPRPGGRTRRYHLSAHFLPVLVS
# ADAM10 inh: inhibitors of human ADAM10; AID 720582; actives 0.62% (n = 370,000); inhibition, % at 7 µM; recombinant ADAM10, EDANS/DABCYL FRET peptide cleavage, 3 h;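 active = inhibition above a per-campaign cutoff equal to the mean of compounds falling between control-based bounds plus 3 SD, cut at about 20% in these data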;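 also: 0% = DMSO wells while the 100% control is not disclosed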
# ADAM17 inh: ADAM17 inhibition, QFRET primary screen | P78536 | recombinant ADAM17, EDANS/DABCYL FRET peptide cleavage | inhibition, % at 6.95 µM | actives 0.83% (n = 370,000) | AID 720648;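 active = inhibition above the mean of compounds lying between control limits plus 3 SD, set per campaign, cut at about 8.5% in these data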;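 also: 0% = DMSO-only wells as the low control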
# ADAM10 confirm: human ADAM10 inhibition, confirmation; inhibition, % at 6.95 µM; ADAM10 QFRET peptide cleavage, EDANS fluorescence; AID 743208; shares compounds with ADAM10 inh; actives 1% (n = 2,100);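 active = inhibition above about 20% chosen separately for each screening run, limit read from the data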;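 also: 0% = DMSO wells and 100% = marimastat wells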
# ADAM17 counter: inhibits human ADAM17 in ADAM10 exosite counter-screen; inhibition, % at 6.95 µM; AID 743214; shares compounds with ADAM10 inh; ADAM17 QFRET peptide cleavage, EDANS fluorescence; actives 0.5% (n = 2,100);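 active = mean triplicate inhibition above the solvent-only control wells' mean plus 3 SD, cut at about 12% in these data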;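 also: 0% = DMSO wells and 100% = marimastat wells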
# * hit, by the source's call; · = not tested or not shown; ! = repeats disagree. A selection: hits, their analogues and other compounds. The true share with any hit is near 3.8%.
SMILES,Ecoli rRNA inh,KLK7 zymogen act,FGF22 binding,ADAM10 inh,ADAM17 inh,ADAM10 confirm,ADAM17 counter
C[C@H]1CN(C)C(=O)Cc2cc(N(C)C)ccc2O[C@H]1CN(C)S(C)(=O)=O,3,·,·,·,·,·,·
Cc1ccc(S(=O)(=O)N2CCCCC2)cc1NC(=O)COC(=O)Cc1cccc2ccccc12,·,0,·,20*,7,7,2
Cc1ccc(C(=O)NCCSC2CCCCC2)cc1S(=O)(=O)Nc1ccccc1,-20,0,0,24*,6,6,1
COc1ccccc1CNC(=O)c1ccc(-c2ccccc2Cl)o1,-35,0,0,21*,12*,10,2
CC(=O)c1ccc(-c2cccc3nccn23)cc1,4,-1,0,-10,0,·,·
O=C(NCCc1ccccc1)c1oc2ccccc2c1COc1ccccc1,-5,-1,0,20*,7,6,3
Cc1noc(C)c1S(=O)(=O)Nc1ccc2c(c1)C(=O)N([C@@H](C)CO)C[C@@H](C)[C@@H](CN(C)CC1CCCCC1)OCCCC[C@H](C)O2,3,·,-1,·,·,·,·
Cc1ccc(SCCNC(=O)c2ccc(C)c(S(=O)(=O)Nc3ccccc3C)c2)cc1,-17,-1,0,21*,6,8,3
Cc1nn(C)cc1NC(=O)C[C@H]1CC[C@@H]2[C@@H](COc3ccc(NC(=O)C4CCC4)cc3C(=O)N2C)O1,-7,·,·,·,·,·,·
O=S(=O)(Nc1ccc(N=Nc2ccccc2)cc1)c1ccccc1,·,0,·,20*,8,7,1
CCC(=O)N1C[C@@H](C)[C@H](OC)CN(C)C(=O)c2cc(NC(=O)Nc3cccc(F)c3)ccc2OC[C@@H]1C,-2,·,-1,·,·,·,·
C[C@H]1CN([C@@H](C)CO)S(=O)(=O)c2ccc(-c3cccc(C#N)c3)cc2O[C@H]1CN(C)C(=O)Nc1cc(F)ccc1F,-6,·,0,·,·,·,·
O=C(NO)c1ccc(C(=O)N(C2CCCCC2)C2CCCCC2)cc1,·,1,·,30*,4,22*,2
C[C@H]1CN([C@@H](C)CO)C(=O)Cc2cc(NC(=O)Nc3ccc(C(F)(F)F)cc3)ccc2O[C@@H]1CN(C)Cc1ccc(-c2ccccc2)cc1,3,·,0,·,·,·,·
CCCNC(=O)c1c(N)n(-c2cccc(OC)c2)c2nc3ccccc3nc12,8,-40,·,-473,-154,·,·
COc1cccc(C(O)c2nc(-c3ccccc3C)cs2)c1 (stereo unspecified),-18,-1,0,20*,8,1,0
C[C@@H]1CCCCO[C@@H](CN(C)C(=O)Nc2ccc3c(c2)OCO3)[C@H](C)CN([C@H](C)CO)C(=O)c2cc(NC(=O)NC3CCCCC3)ccc2O1,-1,·,0,·,·,·,·
O=C1CCN(S(=O)(=O)c2ccccc2)CCN1CCOCc1ccc(C(F)(F)F)cc1,-6,-1,0,-8,-4,·,·
O=C(Nc1ccc(Br)c(C(F)(F)F)c1)c1ccc(C(F)(F)F)cc1,-57,1,0,15,6,·,·
Cc1onc(-c2ccccc2)c1C(=O)NC(=S)NNC(=O)c1cccnc1,-32,0,0,24*,5,5,1
COc1ccc(OC)c(NC(=O)CN(C)S(=O)(=O)c2ccc3nc(C)sc3c2)c1,·,0,·,0,-4,·,·
COc1cc(-c2nc(C)c(C(C)=O)n2O)ccc1OCC(=O)Nc1ccc(F)cc1,-10,0,0,0,6,·,·
COc1ccc(S(=O)(=O)N(C)C[C@H]2Oc3c(NC(=O)c4ccc(-c5nccs5)cc4)cccc3C(=O)N([C@@H](C)CO)C[C@@H]2C)cc1,-2,·,0,·,·,·,·
O=C(C[C@@H]1CC[C@H](NC(=O)C2CCOCC2)[C@H](CO)O1)Nc1ccccc1,1,·,·,·,·,·,·
CC(O)(c1ccc(F)c(F)c1)c1nc(-c2ccc(F)c(Cl)c2)cs1 (stereo unspecified),-55,0,0,22*,8,8,3
SMILES,Ecoli rRNA inh,KLK7 zymogen act,FGF22 binding,ADAM10 inh,ADAM17 inh,ADAM10 confirm,ADAM17 counter
COc1ccc(-c2noc(-c3ccccc3C(=O)Nc3cccc(OC)c3)n2)cc1,·,0,·,25*,7,3,1
COc1ccc(CCn2c(-c3ccc(C(C)(C)C)cc3)n[nH]c2=S)cc1OC,3,0,0,24*,2,0,0
COc1cccc(NC(=O)CN2C(=O)CSc3ccc(S(=O)(=O)N4CCC(C)CC4)cc32)c1,-1,0,0,21*,3,3,1
Cc1ccc(S(=O)(=O)N(C)C[C@@H]2Oc3ccc(N(C)C)cc3CC(=O)N([C@@H](C)CO)C[C@H]2C)cc1,-2,·,-1,·,·,·,·
CCc1ccc(N=Nc2ccc(O)c3[nH]cnc23)cc1,7,1,0,24*,7,2,1
C[C@H]1CCCCO[C@@H](CN(C)C(=O)Nc2ccc(C(F)(F)F)cc2)[C@@H](C)CN([C@@H](C)CO)C(=O)c2cc(NC(=O)c3ccncc3)ccc2O1,-2,·,-1,·,·,·,·
COc1cc(C(O)c2nc(-c3cccc(C(F)(F)F)c3)cs2)ccc1F (stereo unspecified),-65,0,0,21*,8,5,1
C=CCNC(=O)c1c(CSc2ccc(Cl)cc2)noc1C(=O)NCc1ccccc1,6,1,0,21*,8,6,3
CCCNC(=O)Nc1ccc2c(c1)C(=O)N(C)[C@@H]1CC[C@@H](CC(=O)O)O[C@@H]1CO2,0,·,0,·,·,·,·
O=C(N[C@@H]1CC[C@H](CC(=O)N2CCOCC2)O[C@H]1CO)c1ccccn1,2,·,0,·,·,·,·
CC(C)NC(=O)Nc1cccc2c1O[C@H](CN(C)C(=O)NC(C)C)[C@H](C)CN(C)C2=O,3,·,·,·,·,·,·
